Laboratory results taken from PubChem BioAssay.

test: MRP1 drug-resistance reversers in H69AR cells – cell-based, doxorubicin co-treatment, pilot screen (AID 601); details: H69AR cells + 2 uM doxorubicin, CellTiter-Glo, 72 h; measured here: viability with 2 uM doxorubicin; at 10 µM; stronger effect = lower value

| Structure (SMILES) | viability [%] |
| --- | --- |
| Cc1nccn1CCCN1C(=O)OC2(CCCCC2)C1(C)O (stereo not given) | 102 |
| CCOC(=O)/C=C1\SCC(=O)N1Cc1nnc(-c2ccccc2Br)o1 | 88.2 |
| Cc1ccc(S(=O)(=O)N2CCN(C(=O)c3cc(=O)[nH]c4ccccc34)CC2)c(C)c1 | 79.8 |
| OC(CCCN1CCC(O)(c2ccc(Cl)cc2)CC1)c1ccc(F)cc1 (stereo not given) | 72.3 |
| CCCC(=O)n1nc(-c2ccc(OC)cc2)nc1N | 98.3 |
| Cc1ccc(-c2nn(-c3ccccc3)cc2/C=C(\C#N)c2cccc(C#N)c2)o1 | 73.3 |
| Fc1cccc(NCc2cn3ccccc3n2)c1 | 89.2 |
| CCCc1nc(NCc2ccncc2)c2nnn(Cc3ccccc3F)c2n1 | 45.9 |
| O=C1OCCC1Sc1ncnc2sccc12 (stereo not given) | 82.3 |
| CCOC(=O)C1=C[C@]2(CC)CCCN3CCc4c(n1c1ccccc41)[C@@H]32 | 63.7 |
| C=CCNC(=O)c1ccc(Cl)cc1Cl | 92.6 |
| CCCC(=O)Nc1cc(-c2nnc(OC)c3ccccc23)ccc1N1CCOCC1 | 102 |
| COC(=O)C1C2C=CC3(CN(CC4CCCO4)C(=O)C13)O2 (stereo not given) | 111 |
| Cc1cc(C(C)(C)C)cc(C)c1CC1=NCCN1 | 82.3 |
| CCCn1c(=O)c2[nH]c(C3CCCC3)nc2n(CCC)c1=O | 19.9 |
| c1ccc(OCc2nc(-c3ccccc3)no2)cc1 | 89.9 |
| C=CCn1c(SCC(=O)NCC2CCCO2)nc2scc(-c3ccco3)c2c1=O (stereo not given) | 94.2 |
| COC(=O)Cc1c(C)nc2nc[nH]n2c1=O | 95.3 |
| CCOCCCn1c(=NC(C)=O)c(C(=O)OCC)cc2c(=O)n3ccccc3nc21 | 47.4 |
| Cc1ccc(N2CCN(c3ccc(C)cc3)C(CC(=O)O)C2=O)cc1 (stereo not given) | 93.2 |

| Structure (SMILES) | viability [%] |
| --- | --- |
| C[C@@H]1C[C@H]2[C@@H]3C[C@H](F)C4=CC(=O)C=C[C@]4(C)[C@@]3(F)[C@@H](O)C[C@]2(C)[C@@]1(O)C(=O)COC(=O)C(C)(C)C | 87.3 |
| CC(C)N(C(=O)N1CCC(c2nc(-c3ccncc3)no2)CC1)C(C)C | 106 |
| CCOc1cc2[nH]c(=O)n(CCCCC(=O)NCc3ccco3)c(=O)c2cc1OCC | 95.3 |
| Cc1ccc(C2C(C(=O)c3sc(C)nc3C)=C(O)C(=O)N2CCN(C)C)o1 (stereo not given) | 99.1 |
| COc1cc(C(=O)N2CCCC(c3nc(-c4cccs4)no3)C2)cc(OC)c1OC (stereo not given) | 69.4 |
| CC1Oc2ccccc2N(CC(=O)NCc2cccs2)C1=O (stereo not given) | 94.5 |
| Cn1c(=O)c2c(nc(CN3CCCCC3)n2CCCc2ccccc2)n(C)c1=O | 81 |
| O=C(O)CC1Sc2nc3ccccc3n2C1=O (stereo not given) | 95.4 |
| CCN(CC)S(=O)(=O)c1ccc(F)c(C(=O)NCCC(C)C)c1 | 84.4 |
| CCOC(=O)n1c(=O)oc2cc(S(=O)(=O)N3CCCCC3)ccc21 | 90.8 |
| COC(=O)CCN(C(=O)c1ccc2c(c1)OCO2)c1ccccn1 | 90.7 |
| CC(C)NC(=O)c1ccccc1NC(=O)CCS(=O)(=O)Cc1ccccc1 | 89.1 |
| COc1cc(C2Oc3cc(C4Oc5cc(O)cc(O)c5C(=O)C4O)ccc3OC2CO)ccc1O (stereo not given) | 93.2 |
| CCOc1ccccc1N1CC(O)=C(c2nc3ccccc3s2)C1=N | 60.2 |
| CCOC(=O)N1CCC(NC(=O)Cc2ccc(-n3c(=O)[nH]c4ccccc4c3=O)cc2)CC1 | 88.5 |
| O=C(CSc1nc(-c2ccco2)cc(C(F)(F)F)n1)N1CCCc2ccccc21 | 81.9 |
| Cc1cccc(NC(=O)C2CCCN(C(=O)Nc3ccccc3)C2)c1C (stereo not given) | 90.8 |
| COc1ccc(C(=O)CSc2nnc(-c3ccc(C)cc3)o2)cc1 | 89 |
| O=C(NCc1nc2ccccc2[nH]1)c1ccc(Cl)c(S(=O)(=O)N2CCCC2)c1 | 101 |
| Cc1nc2scc(-c3ccco3)c2c(=O)n1/N=C/N(C)C | 92.6 |

same assay, conditions: H69AR cells, CellTiter-Glo, 72 h; compound alone cytotoxicity; at 10 µM

| Structure (SMILES) | viability [%] |
| --- | --- |
| Cc1nccn1CCCN1C(=O)OC2(CCCCC2)C1(C)O (stereo not given) | 98.5 |
| CCOC(=O)/C=C1\SCC(=O)N1Cc1nnc(-c2ccccc2Br)o1 | 91.3 |
| Cc1ccc(S(=O)(=O)N2CCN(C(=O)c3cc(=O)[nH]c4ccccc34)CC2)c(C)c1 | 83.3 |
| OC(CCCN1CCC(O)(c2ccc(Cl)cc2)CC1)c1ccc(F)cc1 (stereo not given) | 66.1 |
| CCCC(=O)n1nc(-c2ccc(OC)cc2)nc1N | 105 |
| Cc1ccc(-c2nn(-c3ccccc3)cc2/C=C(\C#N)c2cccc(C#N)c2)o1 | 71.6 |
| Fc1cccc(NCc2cn3ccccc3n2)c1 | 87.6 |
| CCCc1nc(NCc2ccncc2)c2nnn(Cc3ccccc3F)c2n1 | 54.5 |
| O=C1OCCC1Sc1ncnc2sccc12 (stereo not given) | 104 |
| CCOC(=O)C1=C[C@]2(CC)CCCN3CCc4c(n1c1ccccc41)[C@@H]32 | 80.1 |
| C=CCNC(=O)c1ccc(Cl)cc1Cl | 97 |
| CCCC(=O)Nc1cc(-c2nnc(OC)c3ccccc23)ccc1N1CCOCC1 | 94.5 |
| COC(=O)C1C2C=CC3(CN(CC4CCCO4)C(=O)C13)O2 (stereo not given) | 102 |
| Cc1cc(C(C)(C)C)cc(C)c1CC1=NCCN1 | 89.9 |
| CCCn1c(=O)c2[nH]c(C3CCCC3)nc2n(CCC)c1=O | 70.7 |
| c1ccc(OCc2nc(-c3ccccc3)no2)cc1 | 93.5 |
| C=CCn1c(SCC(=O)NCC2CCCO2)nc2scc(-c3ccco3)c2c1=O (stereo not given) | 92.9 |
| COC(=O)Cc1c(C)nc2nc[nH]n2c1=O | 105 |
| CCOCCCn1c(=NC(C)=O)c(C(=O)OCC)cc2c(=O)n3ccccc3nc21 | 90.5 |
| Cc1ccc(N2CCN(c3ccc(C)cc3)C(CC(=O)O)C2=O)cc1 (stereo not given) | 97.4 |

| Structure (SMILES) | viability [%] |
| --- | --- |
| C[C@@H]1C[C@H]2[C@@H]3C[C@H](F)C4=CC(=O)C=C[C@]4(C)[C@@]3(F)[C@@H](O)C[C@]2(C)[C@@]1(O)C(=O)COC(=O)C(C)(C)C | 79.5 |
| CC(C)N(C(=O)N1CCC(c2nc(-c3ccncc3)no2)CC1)C(C)C | 102 |
| CCOc1cc2[nH]c(=O)n(CCCCC(=O)NCc3ccco3)c(=O)c2cc1OCC | 82.5 |
| Cc1ccc(C2C(C(=O)c3sc(C)nc3C)=C(O)C(=O)N2CCN(C)C)o1 (stereo not given) | 103 |
| COc1cc(C(=O)N2CCCC(c3nc(-c4cccs4)no3)C2)cc(OC)c1OC (stereo not given) | 89.7 |
| CC1Oc2ccccc2N(CC(=O)NCc2cccs2)C1=O (stereo not given) | 108 |
| Cn1c(=O)c2c(nc(CN3CCCCC3)n2CCCc2ccccc2)n(C)c1=O | 81.7 |
| O=C(O)CC1Sc2nc3ccccc3n2C1=O (stereo not given) | 102 |
| CCN(CC)S(=O)(=O)c1ccc(F)c(C(=O)NCCC(C)C)c1 | 90.9 |
| CCOC(=O)n1c(=O)oc2cc(S(=O)(=O)N3CCCCC3)ccc21 | 90.2 |
| COC(=O)CCN(C(=O)c1ccc2c(c1)OCO2)c1ccccn1 | 98.5 |
| CC(C)NC(=O)c1ccccc1NC(=O)CCS(=O)(=O)Cc1ccccc1 | 87.7 |
| COc1cc(C2Oc3cc(C4Oc5cc(O)cc(O)c5C(=O)C4O)ccc3OC2CO)ccc1O (stereo not given) | 97.4 |
| CCOc1ccccc1N1CC(O)=C(c2nc3ccccc3s2)C1=N | 14.5 |
| CCOC(=O)N1CCC(NC(=O)Cc2ccc(-n3c(=O)[nH]c4ccccc4c3=O)cc2)CC1 | 96.4 |
| O=C(CSc1nc(-c2ccco2)cc(C(F)(F)F)n1)N1CCCc2ccccc21 | 84 |
| Cc1cccc(NC(=O)C2CCCN(C(=O)Nc3ccccc3)C2)c1C (stereo not given) | 96.2 |
| COc1ccc(C(=O)CSc2nnc(-c3ccc(C)cc3)o2)cc1 | 86.4 |
| O=C(NCc1nc2ccccc2[nH]1)c1ccc(Cl)c(S(=O)(=O)N2CCCC2)c1 | 96.8 |
| Cc1nc2scc(-c3ccco3)c2c(=O)n1/N=C/N(C)C | 95.3 |
